# Results filed as inconclusive are left out. The source made the active and inactive calls. The rule behind the calls is not given here.
# Assay: dose response, DH231 delta cqsS, luminescence, dry powder (AID 651808)
# Conditions: V. cholerae DH231 delta cqsS, luxCDABE luminescence, 6 h, stronger effect = higher value
compound,measurement,setting,value
CCn1nnc(NCc2ccc(C)cc2)n1,max activity (light induction),"at 0.35 µM, test 2",39.1% (inactive)
CC(C)c1ccc(CNc2nnnn2C)cc1,max activity (light induction),"measured here: test 1 replicate run, at 0.0042 µM, test 1",39.1%
CCCn1nnnc1NCc1ccccc1Cl,max activity (light induction),"measured here: test 1 replicate run, at 0.35 µM, test 1",43.6%
